ChEMBL document CHEMBL4513216, “Probing the Open Global Health Chemical Diversity Library for Multistage-Active Starting Points for Next-Generation Antimalarials” (ACS Infect Dis, 2020)
Screen size: about 69,000 compounds; about 8,600 (12%) showed an effect of 50% or more. Only a selection was taken, and strong results are over-represented in it overall.

Test system: Plasmodium berghei
Assay: Screen against P. berghei liver stage (PbLuc), transformed with Luciferase, at 10uM
Type: functional, HepG2
Details: tested at 10 uM

Row | Compound | INHIBITION [%]
1 | Cc1[nH]c2ccc(CNC(=O)c3ccc(CN4CCCC4)o3)cc2c1C | 40.3
2 | CC(C)c1nn(C)c(N(C)C)c1CNCc1cscn1 | -11
3 | CC(C)CN1CCC(NCCNc2cccnc2)CC1 | 52.7
4 | Cc1cc(=O)n(CC(=O)NCCC(C)C)c(-c2cccc(Cl)c2)n1 | 48.5
5 | COc1ccc(NC(C)C(=O)N2CCN(c3ncccn3)CC2)cn1 (centres undefined) | 29.2
6 | C[C@]1(O)CN(Cc2ncc[nH]2)CC[C@@H]1Oc1cccc(F)c1 | 61.9
7 | COCCN(Cc1cccs1)C(=O)c1ccc(=O)n(C)c1 | -7.66
8 | CC1=NN(CC(=O)N2CC[C@@H]3[C@@H](CCC(=O)N3CC(C)C)C2)CC1 | 56.7
9 | CCC(CO)NCc1ccc(-c2ccc(F)cc2)o1 (centres undefined) | 14.4
10 | CS(=O)(=O)CCCN1CCSCC1c1ccc(Cl)cc1 (centres undefined) | 31.9
11 | Cc1cccc(NS(=O)(=O)c2cnn(C)c2)c1C#N | 18.9
12 | CN1CCN(C(=O)c2ccnc(N3CCOC(C(F)(F)F)C3)c2)CC1 (centres undefined) | -14.1
13 | COCC1CN(Cc2ccoc2)Cc2nn(CC3CC3)cc21 (centres undefined) | 1.9
14 | O=C([C@H]1COC[C@H]2CN(CC3CCCC3)C[C@H]21)N1CCOCC1 | 11.3
15 | CN(C)C(=O)N1CC[C@H]2[C@H]1CCN2c1nncs1 | 2.4
16 | CCCN1CCC(CC(=O)NCc2cc(C)nn2C)CC1 | 22.3
17 | Cc1nc(CN(Cc2ccc3c(c2)OCCO3)C2CCCC2)no1 | -31.8
18 | CC(C)n1cnnc1CN(C)C(=O)C1CCCN(CC(N)=O)C1 (centres undefined) | 4.25
19 | CCCS(=O)(=O)N1CCN(CCCO)CC1 | 11.5
20 | CC(C(=O)NC1CCN(C)CC1)n1nc(C(F)(F)F)c(Cl)c1C1CC1 (centres undefined) | 82.4
21 | Cc1ncncc1C(=O)N1CCCN(Cc2nccn2C(C)C)CC1 | -49.5
22 | CCN(CC)CCNC(=O)CCc1c(C)nn(-c2cccc(Cl)c2)c1C | 48

Row | Compound | INHIBITION [%]
23 | O=C1NCC2(CCN(C(=O)c3ccc4c(c3)CCCO4)CC2)O1 | 70.4
24 | O=C(Nc1cc2c(cc1Br)OCCO2)NC1CCS(=O)(=O)C1 (centres undefined) | 11.8
25 | Cc1ccc(C(=O)Nc2ccc(N(C)C)nc2)n1C | -130
26 | Cc1cc(C2CCC2)nc(NCC(C)(C)N2CCCC2)n1 | 57.2
27 | Cn1cnc(S(=O)(=O)NCCCN2CCCC2)c1Cl | -9.76
28 | O=C(c1ccnnc1)N1CC[C@H](OCC2CC2)[C@@H]1Cc1ccncc1 | 66.2
29 | CC(C)CN1CC(C(=O)NCc2cccnc2-n2cccn2)CC1=O (centres undefined) | 19.5
30 | Cc1cc(C)nc(Nc2cc(C3CCCN(C)C3)nc(C)n2)n1 (centres undefined) | 46.1
31 | CSc1ccc(-c2nc(CN3CCC(CN)C3)c(C)o2)cc1 (centres undefined) | -70.3
32 | COCCN1CCOCC12CCN(Cc1ccn(C)n1)CC2 | 34.6
33 | O=C(CN1C(=O)CCC1=O)N1CCOC2(CCOCC2)C1 | 32.4
34 | CN(C)CCN1CCC2(CC1)CN(Cc1cccnc1)C(=O)CO2 | 41.2
35 | NC(=O)C1CCCN1C(=O)c1cccc2c1OCO2 (centres undefined) | -27.3
36 | CC(C)NC(=O)NCC1(COc2cnccn2)C[C@@H](O)[C@@H](O)C1 (some centres undefined) | 45.2
37 | Cc1nn(C)c2c(=O)n(Cc3ccc(F)cc3)nnc12 | -10.77
38 | O=C(NCc1cn2cccnc2n1)C1CC(=O)N(Cc2ccccn2)C1 (centres undefined) | 37.6
39 | Cc1nn(C)c(C)c1CN(C)S(=O)(=O)c1c(C)n[nH]c1C | 53.5
40 | Cc1nc2sccn2c1CN(CCCN(C)C)Cc1ccco1 | 33.5
41 | Cc1cccc2c(=O)c(C(=O)N3CCCC4(CN(C)C(=O)O4)C3)c[nH]c12 (centres undefined) | 60.1
42 | CS(=O)(=O)N1C[C@@H]2COC[C@]2(CN2CCOCC2)C1 | 65.9
43 | O=C(Nc1cc[nH]n1)c1ccc(COCC(F)(F)F)cc1 | -17.8
44 | Cc1noc(NCc2cn(C)nc2-c2cccnc2)n1 | 41.5

Row | Compound | INHIBITION [%]
45 | Cc1cc(NC(=O)N2CCCC2C(C)(C)O)c2ncccc2c1 (centres undefined) | 35.4
46 | O=C(Cc1c[nH]c2ccccc12)N1CCC(Nc2cccnc2)CC1 | -12.2
47 | CC(C)c1nnc2n1CC(CNCc1ccc3c(c1)OCCO3)CC2 (centres undefined) | 17
48 | COCCN1CCC1c1cc(N)nc(C)n1 (centres undefined) | 26.7
49 | O=C(C1CCOC1)N1CCC2(CCN(Cc3nccs3)C2)CC1 (centres undefined) | 46.2
50 | Cc1cnc(N2CC3(CCN(C(=O)c4cccnc4)C3)C2)nc1 | 22.2
51 | O=C(NC[C@H]1OC[C@@H](NC2CCCC2)[C@@H]1O)C1CCCC1 | 30.5
52 | Cc1n[nH]c(C2CN(CC(=O)NCc3sccc3C)CCO2)n1 (centres undefined) | -7.36
53 | COc1cccc(CCC2CCCN(C(=O)c3n[nH]c4c3CCC4)C2)c1 (centres undefined) | 81.8
54 | O=C1CNc2ncnc(Nc3cnn(Cc4ccccc4F)c3)c2N1 | 33.5
55 | CC(C)CC(=O)NCCn1nc(C2CCNC2)c2cccnc21 (centres undefined) | 44.8
56 | CCCN1CCc2[nH]cnc2C12CCN(C(=O)Cn1ccnc1C)CC2 | 57
57 | CS(=O)(=O)CCC(=O)N(CCc1cccc(F)c1)C1CC1 | 40.7
58 | COc1cc(CSc2nnc(C)n2CC(N)=O)ccc1SC | -9.93
59 | Cc1occc1C(=O)N1CCCS1(=O)=O | 35.7
60 | Cc1ccc(CN(C)C(=O)C(C)n2ccnc2C(C)C)o1 (centres undefined) | 33
61 | Cc1cc(NC2CCN(c3ccc(F)cc3)CC2)n2nc(C)cc2n1 | 8.07
62 | CCC1CN(CC(=O)NCCOC)CCO1 (centres undefined) | -22.3
63 | CN1CC(C)(C)CN(C(=O)CCc2ccccc2)CC1=O | 24.5
64 | CCn1c(SCC(N)=O)nnc1-c1csc2c1CCCC2 | 25.8
65 | CC(NC(=O)c1cccs1)C(=O)NCc1ccccn1 (centres undefined) | 21.6
66 | O=C(NCCc1ccccc1)NCCN1CCC(c2cccs2)CC1 | 38

Row | Compound | INHIBITION [%]
67 | CCNC(=O)c1nnn(Cc2ccccc2)c1OC | -19
68 | Fc1cnc(N2CCCC3(CN(Cc4ccncc4)CCO3)C2)nc1 (centres undefined) | 1.71
69 | COc1ccc(CNc2ncnc3c2NC(=O)CN3)cc1 | 45.8
70 | COc1cccc(NC(=O)N2CCC(O)(C(F)(F)F)C2)c1 (centres undefined) | 79.1
71 | CC(C)C[C@H](Nc1nc(C2CCCC2)nc2c1cnn2C)C(N)=O | 61
72 | O=C(C[C@@H]1COC[C@H]2CN(CC3CC3)C[C@@H]12)N1CCCCO1 | 16.9
73 | CN(C)C(=O)c1cnc2n1CCN(Cc1ccccc1)C2 | 9.67
74 | CCN1CCN(c2ncnc3c2CCN(C(=O)C2CC2)C3)CC1 | 61.1
75 | COC(=O)CC(NC(=O)c1cccc(CS(C)(=O)=O)c1)c1cccs1 (centres undefined) | 71.2
76 | CC(C)(C)CC1CCCN1Cc1nc(-c2ccco2)no1 (centres undefined) | 76.2
77 | O=C(NCCc1ccc(F)cc1)NCC(O)c1cccc(F)c1 (centres undefined) | 18.2
78 | c1cncc(COC[C@H]2CC[C@H]3[C@H](CCN3Cc3nccs3)O2)c1 | 39.2
79 | CCc1nccn1C1CCCN(C(=O)COCC(F)(F)F)C1 (centres undefined) | 45.6
80 | COc1cc(N2CCC3(CC2)CN(CCO)c2ccccc23)ncn1 | 93.1
81 | COc1ccc(CN2CCn3cc(CNC(=O)CC4CC4)nc3C2)cc1 | 40.4
82 | CC1c2ncc(CN3CCN(C)CC3)n2CCN1Cc1cccnc1 (centres undefined) | 34.8
83 | CC(C)CN1CCC(NC(=O)c2ccc(F)cc2F)CC1 | 31.1
84 | O=C(C1CN(CC2CC2)CC12CCOCC2)N1CCOCC1 (centres undefined) | -7.24
85 | O=C(NCC1CC1)c1nc2c(o1)CN(CC1CC1)C2 | -48.4
86 | CCN(CCn1cccn1)Cc1nc(-c2cc(F)ccc2F)oc1C | 26.1
87 | CCS(=O)(=O)CCN1CCCC1c1noc(C)n1 (centres undefined) | 16.8
88 | O=C([C@H]1C[C@H]2OCC[C@H]2N(Cc2ccoc2)C1)N1CCCO1 | 19.4

Row | Compound | INHIBITION [%]
89 | Cc1cc(=O)n2nc(Oc3ccc(Cl)c(C)c3)sc2n1 | 16.3
90 | Cc1cncc(C(=O)N2CCc3ncc(Cn4cccn4)n3CC2)c1 | 10.5
91 | CCOCCC(=O)N1C[C@@H]2CC[C@H]1CN(c1ncccn1)C2 | 43.2
92 | CC(C(=O)NCc1ccc(N2CCCCCC2)nc1)S(C)(=O)=O (centres undefined) | -12.2
93 | COc1ccc(OC)c(NC(=O)CSc2ccc3nncn3n2)c1 | 7.25
94 | COc1ccccc1Oc1ncccc1CNC(=O)C(C)N1CCCC1 (centres undefined) | 21.7
95 | Cc1nc2cc(=O)[nH]n2c(C)c1CC(=O)NCCCc1ccccc1 | -4.3
96 | O=C(NC1CCNCC1)C1(N2CCCCC2)Cc2ccccc2C1 | 26.9
97 | O=C(CC1CN(Cc2ccccc2)CCO1)NC1CCSCC1 (centres undefined) | 35.1
98 | CC(C)N1CCCC2(CCN(Cc3noc(C4CCCC4)n3)C2)C1=O (centres undefined) | 70.2
99 | COc1c(CNCCNC(=O)c2ccccc2)c(C)nn1C | 15.3
100 | CC(C)(C)c1cnc(CN2CCC(NC(=O)C3CCOCC3)CC2)o1 | 30.8
101 | CN(C)CCO[C@H]1CN(CC2CC2)[C@@H]2CCCO[C@H]12 | 25.8
102 | CCCNC(=O)c1ccc(S(=O)(=O)NC2(COC)CCCC2)cc1 | 56.3
103 | CNC(=O)[C@@H]1C[C@@H](NC(=O)CSc2ccccc2)CN1C1CCOCC1 | 54.6
104 | Cc1cccc(C2(NC(=O)CCCn3cncn3)CCCC2)c1 | 57.3
105 | CC(C)n1cc(S(=O)(=O)N2CCCCCC2)cn1 | 33.3
106 | CCOCCN1Cc2ncn(C)c2C(COCC2CCOCC2)C1 (centres undefined) | 36.9
107 | O=C(NCc1ccc(-n2cncn2)nc1)c1cc(Cl)ccn1 | 45
108 | Fc1ccc(NC2CCCN(Cc3ccncc3)C2)cc1 (centres undefined) | -10.6
109 | c1cncc(C2COC3(CCN(CC4CCOCC4)CC3)C2)c1 (centres undefined) | 23.3
